Data from PubChem BioAssay (NCATS).
For part of these data: Results with a measured potency or affinity are listed apart. Activity calls are given as the source filed them. How the calls were made is not given here. Bridge positions count the residues as written; N and C are the ends. Square brackets hold non-standard residues; d marks the D form. Peptide text beside a SMILES is read from it. hArg = N=C(N)NCCCC[C@H](N)C(=O)O; Mpa = O=C(O)CCS

Key:
[1] = Ebola virus entry assay, green fluorescence channel
[2] = Ebola virus entry assay, blue channel fluorescence
[3] = Ebola virus entry assay, ratio channel
[4] = Ebola virus entry assay, green channel fluorescence
[5] = Ebola virus entry assay, reporter ratio channel; Channel type: primary
[6] = Ebola virus entry assay, blue channel (ratio component)
Wherever efficacy is given: 0% is about no effect.

CC(C)Cn1cnc2c1c(=O)n(C)c(=O)n2C
inactive: efficacy [1] -27.1% | outcome [2] | outcome [3] | outcome [4] | outcome [5] | outcome [6]

Clc1ccc(C(Cn2ccnc2)OCc2ccc(Sc3ccccc3)cc2)c(Cl)c1 (configuration not stated)
inactive: efficacy [1] 29.2% | outcome [2] | outcome [3] | outcome [4] | outcome [5] | outcome [6]

COc1cc(C(=S)N2CCOCC2)ccc1O
inactive: efficacy [1] -16.3% | outcome [2] | outcome [3] | outcome [4] | outcome [5] | outcome [6]

CCCCCCCC/C=C\CCCCCCCCN
inactive: efficacy [1] 12.8% | outcome [2] | outcome [3] | outcome [4] | outcome [5] | outcome [6]

CN(C)C(=O)CNC(=O)Cc1ccccc1
inactive: efficacy [1] 16.6% | outcome [2] | outcome [3] | outcome [4] | outcome [5] | outcome [6]

O=C(O)CCC(=O)c1ccc(-c2ccccc2)cc1
inactive: efficacy [1] 17.7% | outcome [2] | outcome [3] | outcome [4] | outcome [5] | outcome [6]

CNC(C)Cc1ccccc1OC (configuration not stated)
inactive: efficacy [1] -13.2% | outcome [2] | outcome [3] | outcome [4] | outcome [5] | outcome [6]

O=C1c2ccccc2C(=O)C1c1ccc(Br)cc1
inactive: efficacy [1] -9.92% | outcome [2] | outcome [3] | outcome [4] | outcome [5] | outcome [6]

CC[N+]1(CC)CCC(=C(c2ccccc2)c2ccccc2)C1C (configuration not stated)
inactive: efficacy [1] 13% | outcome [2] | outcome [3] | outcome [4] | outcome [5] | outcome [6]

Cc1c(N)c(=O)n(-c2ccccc2)n1C
inactive: efficacy [1] -25.5% | outcome [2] | outcome [3] | outcome [4] | outcome [5] | outcome [6]

CCc1nnc(NS(=O)(=O)c2ccc(N)cc2)s1
inactive: efficacy [1] -8.59% | outcome [2] | outcome [3] | outcome [4] | outcome [5] | outcome [6]

OCC(O)CN1CCN(c2ccccc2)CC1 (configuration not stated)
inactive: efficacy [1] 24.6% | outcome [2] | outcome [3] | outcome [4] | outcome [5] | outcome [6]

CC(C(=O)O)c1ccc(CC2CCCC2=O)cc1 (configuration not stated)
inactive: efficacy [1] 31.1% | outcome [2] | outcome [3] | outcome [4] | outcome [5] | outcome [6]

C[C@@H]1C[C@H]2[C@@H]3CCC4=CC(=O)C=C[C@]4(C)[C@@]3(F)[C@@H](O)C[C@]2(C)[C@H]1C(=O)CO
inactive: efficacy [1] 20.4% | outcome [2] | outcome [3] | outcome [4] | outcome [5] | outcome [6]

CCNc1nc(Cl)nc(NCC)n1
inactive: efficacy [1] 16.6% | outcome [2] | outcome [3] | outcome [4] | outcome [5] | outcome [6]

Cc1c(Cl)cccc1Nc1ccccc1C(=O)O
inactive: efficacy [1] 13.8% | outcome [2] | outcome [3] | outcome [4] | outcome [5] | outcome [6]

CC1CCc2cc(F)cc3c(=O)c(C(=O)O)cn1c23 (configuration not stated)
inactive: efficacy [1] -9.54% | outcome [2] | outcome [3] | outcome [4] | outcome [5] | outcome [6]

CCOC(=O)C(C)(C)Oc1ccc(Cl)cc1
inactive: efficacy [1] 22.6% | outcome [2] | outcome [3] | outcome [4] | outcome [5] | outcome [6]

Cc1ccc(/C=N/n2c(-c3ccccc3)csc2=S)cc1
inactive: efficacy [1] 32.3% | outcome [2] | outcome [3] | outcome [4] | outcome [5] | outcome [6]

CCOC(=O)[C@H](CCc1ccccc1)N[C@@H](C)C(=O)N1C(=O)N(C)C[C@H]1C(=O)O
inactive: efficacy [1] -14.8% | outcome [2] | outcome [3] | outcome [4] | outcome [5] | outcome [6]

O=C(O)CCC(=O)Nc1ccc(S(=O)(=O)Nc2nccs2)cc1
inactive: efficacy [1] -34.8% | outcome [2] | outcome [3] | outcome [4] | outcome [5] | outcome [6]

CC(C)(C)NCC(O)COc1cccc2c1CCC(=O)N2 (configuration not stated)
inactive: efficacy [1] -22.9% | outcome [2] | outcome [3] | outcome [4] | outcome [5] | outcome [6]

O=c1[nH]c(=O)c2[nH]c(=O)[nH]c2[nH]1
inactive: efficacy [1] 22% | outcome [2] | outcome [3] | outcome [4] | outcome [5] | outcome [6]

O=C1OC(c2ccc(O)cc2)(c2ccc(O)cc2)c2ccccc21
inactive: efficacy [1] -10.1% | outcome [2] | outcome [3] | outcome [4] | outcome [5] | outcome [6]

NCC1CCC(C(=O)Oc2ccc(CCC(=O)O)cc2)CC1 (configuration not stated)
inactive: efficacy [1] 32.3% | outcome [2] | outcome [3] | outcome [4] | outcome [5] | outcome [6]

CCCCN(CCCC)C(C(N)=O)c1ccc(OC)cc1 (configuration not stated)
inactive: efficacy [1] 14.3% | outcome [2] | outcome [3] | outcome [4] | outcome [5] | outcome [6]

CCCCCN(CCCCC)C(=O)C(CCC(=O)O)NC(=O)c1ccc(Cl)c(Cl)c1 (configuration not stated)
inactive: efficacy [1] 12.6% | outcome [2] | outcome [3] | outcome [4] | outcome [5] | outcome [6]

CCc1oc2ccccc2c1C(=O)c1cc(Br)c(O)c(Br)c1
inactive: efficacy [1] 16.5% | outcome [2] | outcome [3] | outcome [4] | outcome [5] | outcome [6]

O=C1c2ccccc2C(=O)C1c1ccccc1
inactive: efficacy [1] 13.2% | outcome [2] | outcome [3] | outcome [4] | outcome [5] | outcome [6]

CNC(=O)Oc1ccc2c(c1)[C@]1(C)CCN(C)[C@@H]1N2C
inactive: efficacy [1] 20.2% | outcome [2] | outcome [3] | outcome [4] | outcome [5] | outcome [6]

CCN(CC)CC(=O)OCC(=O)[C@@]1(O)CC[C@H]2[C@@H]3CCC4=CC(=O)CC[C@]4(C)[C@H]3[C@@H](O)C[C@@]21C
inactive: efficacy [1] 17.3% | outcome [2] | outcome [3] | outcome [4] | outcome [5] | outcome [6]

CN(C)CCC(c1ccccc1)c1ccccn1 (configuration not stated)
inactive: efficacy [1] 12.6% | outcome [2] | outcome [3] | outcome [4] | outcome [5] | outcome [6]

CCCCCCCCCCCCCCCCCCOCC(O)CO (configuration not stated)
inactive: efficacy [1] -25.1% | outcome [2] | outcome [3] | outcome [4] | outcome [5] | outcome [6]

CC(=O)OCC(=O)NCCCOc1cccc(CN2CCCCC2)c1
inactive: efficacy [1] -11.5% | outcome [2] | outcome [3] | outcome [4] | outcome [5] | outcome [6]

CC1CC(=O)NN=C1c1ccc(NCC(C)(C)NCC(O)COc2cc(Cl)ccc2C#N)cc1 (configuration not stated)
inactive: efficacy [1] 42.4% | outcome [2] | outcome [3] | outcome [4] | outcome [5] | outcome [6]

Cc1cn([C@H]2C[C@H](F)[C@@H](CO)O2)c(=O)[nH]c1=O
inactive: efficacy [1] -14.7% | outcome [2] | outcome [3] | outcome [4] | outcome [5] | outcome [6]

NC(=O)[C@@H]1CSSCCC(=O)N[C@@H](CCCCN=C(N)N)C(=O)NCC(=O)N[C@@H](CC(=O)O)C(=O)N[C@@H](Cc2c[nH]c3ccccc23)C(=O)N2CCC[C@H]2C(=O)N1 ([Mpa][hArg]GDWPC-NH2; disulfide 1-7)
inactive: efficacy [1] 12.3% | outcome [2] | outcome [3] | outcome [4] | outcome [5] | outcome [6]

N#Cc1cc(NC(=O)C(=O)O)c(Cl)c(NC(=O)C(=O)O)c1
inactive: efficacy [1] 18.8% | outcome [2] | outcome [3] | outcome [4] | outcome [5] | outcome [6]

CC1(C)O[C@@H]2C[C@H]3[C@@H]4C[C@H](F)C5=CC(=O)CC[C@]5(C)[C@H]4[C@@H](O)C[C@]3(C)[C@]2(C(=O)CO)O1
inactive: efficacy [1] 23.9% | outcome [2] | outcome [3] | outcome [4] | outcome [5] | outcome [6]

CCCCCCc1ccc(O)cc1O
active: AC50 [5] 39.8 µM
inactive: efficacy [1] -21% | outcome [2] | outcome [3] | outcome [4] | outcome [6]

CC(C)CCCC(C)N (configuration not stated)
inactive: efficacy [1] -16.5% | outcome [2] | outcome [3] | outcome [4] | outcome [5] | outcome [6]

O=[N+]([O-])c1nccn1CO[C@@H](CO)[C@H](O)CO
inactive: efficacy [1] -11.8% | outcome [2] | outcome [3] | outcome [4] | outcome [5] | outcome [6]

COc1ccnc2c1CCCCC2S(=O)c1nc2ccccc2[nH]1 (configuration not stated)
inactive: efficacy [1] -22.9% | outcome [2] | outcome [3] | outcome [4] | outcome [5] | outcome [6]

COc1ccc2c(C(=O)c3ccc(Cl)cc3)c(C)n(CC(=O)O)c2c1
inactive: efficacy [1] 38% | outcome [2] | outcome [3] | outcome [4] | outcome [5] | outcome [6]

O=C(O)CCCCCCNC1c2ccccc2CCc2ccccc21
inactive: efficacy [1] 26.2% | outcome [2] | outcome [3] | outcome [4] | outcome [5] | outcome [6]

O=C1CC2(CCCC2)CC(=O)N1CCNCC1COc2ccccc2O1 (configuration not stated)
inactive: efficacy [1] 16.2% | outcome [2] | outcome [3] | outcome [4] | outcome [5] | outcome [6]

O=C(O)C(=O)Nc1cccc(-c2nn[nH]n2)c1
inactive: efficacy [1] 14.4% | outcome [2] | outcome [3] | outcome [4] | outcome [5] | outcome [6]

OC(O)C(Cl)(Cl)Cl
inactive: efficacy [1] 18.1% | outcome [2] | outcome [3] | outcome [4] | outcome [5] | outcome [6]

Cc1[nH]c(C)c(Cl)c(=O)c1Cl
inactive: efficacy [1] 22.5% | outcome [2] | outcome [3] | outcome [4] | outcome [5] | outcome [6]

CNC(=O)c1c(I)c(NC(=O)CCCCC(=O)Nc2c(I)c(C(=O)O)c(I)c(C(=O)NC)c2I)c(I)c(C(=O)O)c1I
inactive: efficacy [1] -24% | outcome [2] | outcome [3] | outcome [4] | outcome [5] | outcome [6]

Nc1c(CC(=O)O)cccc1C(=O)c1ccc(Br)cc1
inactive: efficacy [1] 18.5% | outcome [2] | outcome [3] | outcome [4] | outcome [5] | outcome [6]

O=C(NCCc1c[nH]c2ccccc12)c1cccnc1
inactive: efficacy [1] 15.6% | outcome [2] | outcome [3] | outcome [4] | outcome [5] | outcome [6]

CCCCCCCCCCCCCCC[C@H](O)[C@@H](N)CO
inactive: efficacy [1] 25.9% | outcome [2] | outcome [3] | outcome [4] | outcome [5] | outcome [6]

O=C(Nc1ccc(C(=O)O)c(O)c1)c1ccccc1
inactive: efficacy [1] -10.4% | outcome [2] | outcome [3] | outcome [4] | outcome [5] | outcome [6]

NC1=NCC2c3ccccc3Cc3ccccc3N12 (configuration not stated)
inactive: efficacy [1] 22.9% | outcome [2] | outcome [3] | outcome [4] | outcome [5] | outcome [6]

CC1=C2[C@H]3OC(=O)[C@@H](C)[C@@H]3CC[C@@]2(C)C=CC1=O
inactive: efficacy [1] 18.3% | outcome [2] | outcome [3] | outcome [4] | outcome [5] | outcome [6]

CCn1cc(C(=O)O)c(=O)c2cc(F)c(N3CCNCC3)nc21
inactive: efficacy [1] -17.3% | outcome [2] | outcome [3] | outcome [4] | outcome [5] | outcome [6]
